Assay outcomes: PubChem, National Center for Advancing Translational Sciences (NCATS)
Hits are enriched below; roughly 19% of the tested compounds scored in any of these assays.
Giardia killer: Small Molecules that selectively kill Giardia lamblia: qHTS | activity change, % at 7.66 µM, hits read low | Giardia lamblia trophozoite viability | 0.15% of 340,000 active | AID 540267, 2011; in the data active = activity change below about -80%; inconclusive = between about -30% and that limit;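 also: parasites exposed to compound for two days anaerobically before the ATP read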
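Giardia lamblia trophozoites (100 cells/well) were incubated with compounds for 48 h at 37 deg C under anaerobic conditions. Viability was read as ATP content by one-step luminescence after 15-30 min at room temperature.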
IL1B secr inh: qHTS for Inhibitors of Inflammasome Signaling: IL-1-beta AlphaLISA Primary Screen; THP-1 LPS/ATP IL-1B secretion, AlphaLISA, 16 h; active compounds read low; activity change, % at 57.5 µM; 4.7% of 360,000 active; AID 743279, 2014; in the data active = activity change below about -50%; inconclusive = mostly about -30% to -49%
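THP-1 cells pretreated 1 hr with compounds (up to 57.5 uM final), then stimulated with LPS (250 ng/mL final) plus ATP (1.25 mM final); secreted IL-1B measured by AlphaLISA after 16 hr, decreased signal indicating inhibition.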
ELG1 repair inh: qHTS screen for small molecules that inhibit ELG1-dependent DNA repair in human embryonic kidney (HEK293T) cells expressing luciferase-tagged ELG1; HEK293T ELG1-luciferase reporter, luminescence, 16 h; DNA damage induced by 5-fluorouridine; Potency, µM (doses to about 46.1 µM), usual class: inhibitors; 2.3% of 330,000 active; also: nearly all actives have a fitted effect of over 55% in size
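Reporter activity after DNA damage by 5-fluorouridine is monitored. Compound-treated cells incubate 16 hr at 37 °C, then ONE-Glo is added for 30 min before luminescence reading.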
DT40 TDP1 no CPT: qHTS for Inhibitors of human tyrosyl-DNA phosphodiesterase 1 (TDP1): qHTS in cells in absence of CPT | DT40 Tdp1-/- hTDP1 cells, no CPT, ATP luminescence, 48 h | Potency, µM (titrated, usually from 46.2 µM), usual class: inhibitors | 15% of 420,000 active | AID 686978, 2013; also: nearly all actives have a fitted effect of over 55% in size
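Growth kinetics read by CellTiter-Glo luminescence after ≥48 hr at 37 °C. Cells: DT40 Tdp1-/- stably carrying human TDP1, 400 per well, compound exposure in the absence of CPT (DMSO vehicle).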
TDP1 inh: qHTS Assay for Inhibitors of Tyrosyl-DNA Phosphodiesterase (TDP1) | Potency, µM (titrated, usually from 130 µM), hits mostly inhibitors | Tyrosyl-DNA phosphodiesterase 1 (Homo sapiens), Q9NUW8 | AID 485290, 2010 | 0.28% of 350,000 active | recombinant TDP1, AlphaScreen DNA substrate cleavage; also: nearly all actives have a fitted effect of over 40% in size
Target sequence (Q9NUW8 whole entry, looked up): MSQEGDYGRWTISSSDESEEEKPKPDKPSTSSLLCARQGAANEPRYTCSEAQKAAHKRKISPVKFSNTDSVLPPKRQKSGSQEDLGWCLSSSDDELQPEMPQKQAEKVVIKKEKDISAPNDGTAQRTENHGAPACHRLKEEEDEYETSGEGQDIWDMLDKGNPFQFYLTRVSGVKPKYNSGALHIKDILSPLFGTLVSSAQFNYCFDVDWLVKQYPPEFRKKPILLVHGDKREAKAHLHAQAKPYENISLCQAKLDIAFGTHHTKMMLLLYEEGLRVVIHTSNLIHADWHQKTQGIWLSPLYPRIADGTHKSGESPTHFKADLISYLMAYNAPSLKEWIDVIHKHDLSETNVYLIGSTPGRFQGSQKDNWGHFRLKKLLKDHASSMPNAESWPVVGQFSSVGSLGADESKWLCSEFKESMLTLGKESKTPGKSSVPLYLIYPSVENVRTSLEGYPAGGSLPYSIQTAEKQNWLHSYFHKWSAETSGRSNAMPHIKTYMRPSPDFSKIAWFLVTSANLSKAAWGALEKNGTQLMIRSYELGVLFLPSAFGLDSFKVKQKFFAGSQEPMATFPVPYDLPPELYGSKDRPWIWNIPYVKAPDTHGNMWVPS
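Here, a 5' biotin and 3' phosphotyrosine-FITC DNA oligonucleotide reports Tdp1 activity: intact substrate bridges AlphaScreen beads, while cleavage leaves a 3' phosphate and drops signal. All incubations at room temperature.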
TDP1 cell CPT: qHTS for Inhibitors of human tyrosyl-DNA phosphodiesterase 1 (TDP1): qHTS in cells in presence of CPT; Potency, µM (titrated, usually from 46.2 µM), actives largely listed as inhibitors; chicken DT40 Tdp1-/-;hTDP1 cells + 20 nM CPT, ATP luminescence, 48 h; AID 686979, 2013; 12% of 420,000 active; also: nearly all actives have a fitted effect of over 55% in size
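Chicken DT40 Tdp1-/- cells complemented with human TDP1, 400 cells/well, exposed to compounds plus 20 nM camptothecin for at least 48 h at 37 C; viability read as ATP content by CellTiter-Glo luminescence.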
Numbers stand for hits; - = inactive; ? = inconclusive; . = no result given; [ ] = remark or other dose. Unless noted, calls follow the shape of the dose curve; as a rule, active = well fitted curve in the direction sought with a large enough effect; inconclusive = small, poorly fitted or top-dose-only effect, or another doubt; inactive = no such curve, though single readings can be large; an effect the other way counts as inactive or inconclusive.

SMILES	Giardia killer	IL1B secr inh	ELG1 repair inh	DT40 TDP1 no CPT	TDP1 inh	TDP1 cell CPT
CCNC(=S)N(CCc1ccccc1C)Cc1cc2cc(OC)c(OC)cc2[nH]c1=O	-	-	9.2µM	-	-	-
Cc1ccc(N2C(=O)c3cccc4c(Oc5ccccc5[N+](=O)[O-])ccc(c34)C2=O)c(C)c1	-	-	?	6.5µM	-	10µM
O=C(Nc1cccc(NC(=O)C2CC3CCCC(C2)C3=O)n1)C1CC2CCCC(C1)C2=O (centres undefined)	-	-	?	18.4µM	-	?
FC(F)(F)c1cccc(NC(=S)N(CCCN2CCCC2)Cc2cccn2Cc2ccc(Cl)cc2)c1	-	-89.4	-	16.4µM	-	?
Cc1nc2ccccc2c(=O)n1/N=C/c1ccc([N+](=O)[O-])o1	.	.	-	.	-	.
O=C(NCCCN1CCOCC1)c1ccc2c(c1)N(Cc1ccccc1)CCS2	-	?	-	23µM	-	?
C=Cc1ccc(CC2(C)C(=O)Nc3ccc(-c4cccnc4)cc32)cc1 (centres undefined)	.	-	.	4.6µM	.	?
NC(=S)Nc1cccc2[nH]ccc12	-	-	?	-	-	-
CC(=O)n1c(=O)oc2ccccc21	-	-	.	-	.	-
COc1ccc(NC(=O)CN2CCN(CC(=O)Nc3ccccc3Cl)CC2)cc1Cl	-	-51.4	?	11.6µM	-	14.6µM
O=S(=O)(Nc1nc2ccccc2nc1NCC1CCCO1)c1ccccc1 (centres undefined)	-	-	-	-	-	-
Cc1csc(NC(=O)c2cc([N+](=O)[O-])cc([N+](=O)[O-])c2)n1	-	-	-	23µM	-	?
Cc1ccc(S(=O)(=O)Nc2ccc(-c3ccc(N4CCCCCC4)nn3)cc2)cc1C	.	.	.	-	-	2.9µM
O=C(c1cc(-c2ccccn2)nc2c(Cl)cccc12)N1CCN(C(=O)C2CCCO2)CC1 (centres undefined)	-	-	-	?	-	-
CCc1nnc2n1N(C(C)=O)C(c1ccc(C(C)(C)C)cc1)=C(C(C)=O)S2	.	.	.	11.6µM	-	8.2µM
O=c1cc(-c2ccccc2)nc2cc(-c3ccc(F)cc3)[nH]n12	-	-	.	6.51µM	-	7.31µM
Clc1cccc(-c2nc3ccc(Cl)cn3c2Cc2ccsc2)c1	.	-	.	?	.	?
CC(C)NC(=O)C1(C)CCN1C(=O)c1ccc(F)c(Cl)c1 (centres undefined)	.	-	.	-	.	-
CCc1ccc(N(C(=O)c2csnn2)C(C(=O)NC(C)(C)CC)c2ccccn2)cc1 (centres undefined)	-	-	-	?	-	?
COc1ccc(Nc2nc(-c3c[nH]c4ccccc34)cs2)cc1	-	-78.2	?	-	-	-
Cc1sc2ncnc(N3CCC(C(=O)Nc4ccc(C#N)cc4)CC3)c2c1C	-	-	?	?	-[0.505 µM]	?
Cc1ccc(-c2csc(N3CCN(CCCn4c(-c5ccncc5)nc5ccccc54)CC3)n2)cc1	-	-	?	3.66µM	.	5.8µM
CCCCSc1nnc([C@H](CC(C)C)NC(=O)OC(C)(C)C)o1	-	-	-	?	-	18.4µM
CCOc1ccccc1N1CCN(C(=O)c2csc(C)c2CC)CC1	-	?	?	21µM	-	?
COc1ccccc1/C=C1\SC(=S)N(CCC(=O)Nc2ccc(C(=O)O)c(O)c2)C1=O	-	-	-	-	.	-
SMILES	Giardia killer	IL1B secr inh	ELG1 repair inh	DT40 TDP1 no CPT	TDP1 inh	TDP1 cell CPT
CCOc1ccc(Nc2ncnc3ccc([N+](=O)[O-])cc23)cc1	-	-	9.2µM	6.51µM	-	?
Cc1ccc(C)c(N(CC(=O)NC2CCCC2)S(=O)(=O)c2ccccc2)c1	-	?	?	8.2µM	-	12µM
CC(CCc1ccccc1)NC(=O)CNC(=O)N1CC(=O)Nc2ccccc21 (centres undefined)	-	-	-	-	-	-
CCN(CC(=O)Nc1ccc(S(=O)(=O)N2CCOCC2)cc1)Cc1ccccc1	-	-	-	-	.	-
CCN(C(=O)C(=O)Nc1ccc2nc3n(c(=O)c2c1)CCCCC3)c1ccc(F)cc1	.	.	.	?	-	-
O=C(CCN1C(=O)/C(=C\c2cccs2)SC1=S)Nc1ccc(C(=O)O)cc1	-	-	-	-	-	-
COc1ccc(-n2ncc(C(=O)N3CCN(c4ncccn4)CC3)c2C2CCN(C(=O)OC(C)(C)C)CC2)cc1	.	.	.	-	.	-
O=C(NC1CCCCC1)C(c1ccc2ncccc2c1)N(Cc1ccc(F)cc1)C(=O)c1cccs1 (centres undefined)	-	-	?	?	-	?
COc1ccc(C(CNC(=O)Cc2ccccc2Cl)N2CCCCC2)cc1 (centres undefined)	-	-52	-	-	-	-
CCC(C(=O)NCc1ccc2c(c1)CCN2C(=O)c1ccc(F)cc1)c1ccccc1 (centres undefined)	.	.	.	-	-	-
CC1=C(C(=O)OCc2ccccc2)C(c2ccc(Br)cc2)NC(=O)N1CCCCCC(=O)O (centres undefined)	-	-	.	-	.	-
Cc1ccc(S(=O)(=O)Nc2cc3c(cc2Cl)n(C)c(=O)c(=O)n3C)cc1	.	.	.	-	-	-
Cc1cc(C(=O)N/N=C/c2ccc3c(c2)OCO3)c(C)o1	-	-	?	?	.	-
Cc1ccc(C(=O)Nc2nnc(-c3ccncc3)o2)cc1	-	-	-	?	-	?
CCOC(=O)C1CCC(CNCc2ccc(Cl)cc2)CC1 (centres undefined)	-	-	-	?	-	?
Cc1ccc(C2Nc3ccccc3-n3c(-c4ccccc4)c4c(=O)n(C)c(=O)n(C)c4c32)cc1 (centres undefined)	.	.	.	?	-	?
CCOc1cc(CNC(=O)C2CCN(c3nc4ccccc4[nH]3)CC2)cc(OCC)c1OCC	.	.	.	16.4µM	-	20.6µM
